Source: PubChem BioAssay AID1159580 (chemical genetic matrix, 2015)
In all, about 5,500 compounds went through this assay and about 2,000 (36%) were called active. Roughly 18% stayed inconclusive and do not appear here. Rule as the data show it: active = normalized growth mostly below about 0.91 (no sharp cut-off); inconclusive = no clear call, values can overlap the other calls; inactive = mostly above about 0.92. The list shows a part of the results.

Experiment: chemical genetic growth profiling, strain panel (AID 1159580);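 also: tested at 20 µM; growth read once vehicle control cultures reached saturation at 30 °C; 1 = growth at the plate median or of vehicle wells; lower values mean less growth of the strain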
Conditions: growth OD

Measured: normalized growth

CC(=O)O[C@H]1C[C@@H](O)C(C)(C)C2C[C@@H](OC(C)=O)[C@]3(C)C(CC[C@@]4(C)[C@H](c5ccoc5)OC(=O)C5OC543)[C@]21C (stereo partly specified)
inactive: S. cerevisiae deletion strains, locus YJL187C, strain SWE1, hits give low values 0.996 | S. cerevisiae deletion strains, locus YJR066W, strain TOR1, hits give low values 0.928 | S. cerevisiae deletion strains, locus YKL009W, strain mrt4, hits give low values 0.954 | S. cerevisiae deletion strains, locus YKL068W, hits give low values 0.976 | S. cerevisiae deletion strains, locus YKL085W, strain MDH1 (second series), hits give low values 0.974 | S. cerevisiae deletion strains, locus YKL085W, strain MDH1, hits give low values 0.974 | S. cerevisiae deletion strains, locus YKL160W, strain elf1, hits give low values 1.01 | S. cerevisiae deletion strains, locus YKR001C, strain vps1, hits give low values 0.983 | S. cerevisiae deletion strains, locus YKR026C, strain gcn3, hits give low values 1.01 | S. cerevisiae deletion strains, locus YKR091W, strain srl3, hits give low values 1.01 | S. cerevisiae deletion strains, locus YLL001W, strain dnm1, hits give low values 0.998 | S. cerevisiae deletion strains, locus YLL026W, hits give low values 1.01 | S. cerevisiae deletion strains, locus YLL041C, strain sdh2, hits give low values 0.999 | S. cerevisiae deletion strains, locus YLR027C, strain aat2, hits give low values 1.01 | S. cerevisiae deletion strains, locus YLR039C, strain RIC1, hits give low values 1.04 | S. cerevisiae deletion strains, locus YLR058C, strain SHM2, hits give low values 0.967 | S. cerevisiae deletion strains, locus YLR102C, strain apc9, hits give low values 0.984 | S. cerevisiae deletion strains, locus YLR113W, strain HOG1, hits give low values 1.02 | S. cerevisiae deletion strains, locus YLR221C, strain rsa3, hits give low values 1.01 | S. cerevisiae deletion strains, locus YLR258W, strain gsy2, hits give low values 1 | S. cerevisiae deletion strains, locus YLR262C, strain YPT6 (second series), hits give low values 1.01 | S. cerevisiae deletion strains, locus YLR262C, strain YPT6, hits give low values 1.02 | S. cerevisiae deletion strains, locus YLR268W, strain sec22, hits give low values 0.977 | S. cerevisiae deletion strains, locus YLR320W, strain mms22, hits give low values 1.02 | S. cerevisiae deletion strains, locus YLR330W, strain CHS5, hits give low values 0.992 | S. cerevisiae deletion strains, locus YLR342W, strain FKS1 (second series), hits give low values 0.988 | S. cerevisiae deletion strains, locus YLR342W, strain FKS1, hits give low values 1.01 | S. cerevisiae deletion strains, locus YLR357W, strain rsc2, hits give low values 1.04 | S. cerevisiae deletion strains, locus YLR370C, strain arc18, hits give low values 0.999 | S. cerevisiae deletion strains, locus YLR371W, strain rom2, hits give low values 0.988 | S. cerevisiae deletion strains, locus YLR384C, strain iki3, hits give low values 0.999 | S. cerevisiae deletion strains, locus YLR418C, strain cdc73, hits give low values 0.979 | S. cerevisiae deletion strains, locus YML016C, strain PPZ1, hits give low values 0.975 | S. cerevisiae deletion strains, locus YML032C, strain rad52, hits give low values 0.991 | S. cerevisiae deletion strains, locus YML120C, strain ndi1, hits give low values 1.01 | S. cerevisiae deletion strains, locus YML124C, strain tub3, hits give low values 0.986 | S. cerevisiae deletion strains, locus YMR058W, strain fet3, hits give low values 1.01 | S. cerevisiae deletion strains, locus YMR078C, strain ctf18, hits give low values 0.988 | S. cerevisiae deletion strains, locus YMR125W, strain sto1, hits give low values 1 | S. cerevisiae deletion strains, locus YMR129W, hits give low values 1.03 | S. cerevisiae deletion strains, locus YMR205C, strain PFK2, hits give low values 1.01 | S. cerevisiae deletion strains, locus YMR223W, strain ubp8, hits give low values 0.991 | S. cerevisiae deletion strains, locus YMR231W, strain pep5, hits give low values 0.988 | S. cerevisiae deletion strains, locus YMR307W, strain GAS1, hits give low values 0.964 | S. cerevisiae deletion strains, locus YNL067W, strain RPL9B, hits give low values 1.02 | S. cerevisiae deletion strains, locus YNL071W, strain lat1, hits give low values 1 | S. cerevisiae deletion strains, locus YNL183C, strain NPR1, hits give low values 0.946 | S. cerevisiae deletion strains, locus YNL209W, strain ssb2, hits give low values 0.995 | S. cerevisiae deletion strains, locus YNL233W, strain BNI4, hits give low values 1 | S. cerevisiae deletion strains, locus YNL248C, strain rpa49, hits give low values 1 | S. cerevisiae deletion strains, locus YNL250W, strain rad50, hits give low values 1.02 | S. cerevisiae deletion strains, locus YNL271C, strain bni1, hits give low values 0.989 | S. cerevisiae deletion strains, locus YNL298W, strain CLA4, hits give low values 0.992 | S. cerevisiae deletion strains, locus YNL307C, strain MCK1, hits give low values 0.995 | S. cerevisiae deletion strains, locus YNL322C, strain KRE1 (second series), hits give low values 1.02 | S. cerevisiae deletion strains, locus YNR049C, strain mso1, hits give low values 0.999 | S. cerevisiae deletion strains, locus YNR052C, strain pop2, hits give low values 0.987 | S. cerevisiae deletion strains, locus YOL006C, strain TOP1, hits give low values 0.989 | S. cerevisiae deletion strains, locus YOL012C, strain htz1 0.76 | S. cerevisiae deletion strains, locus YOL147C, strain pex11, hits give low values 0.99 | S. cerevisiae deletion strains, locus YOR001W, strain rrp6, hits give low values 1.03 | S. cerevisiae deletion strains, locus YOR061W, strain CKA2, hits give low values 0.966 | S. cerevisiae deletion strains, locus YOR069W, strain VPS5, hits give low values 0.998 | S. cerevisiae deletion strains, locus YOR070C, strain gyp1, hits give low values 1.01 | S. cerevisiae deletion strains, locus YOR080W, strain dia2, hits give low values 0.998 | S. cerevisiae deletion strains, locus YOR083W, strain WHI5, hits give low values 1.01 | S. cerevisiae deletion strains, locus YOR106W, strain vam3, hits give low values 1 | S. cerevisiae deletion strains, locus YOR136W, strain idh2, hits give low values 0.979 | S. cerevisiae deletion strains, locus YOR144C, strain elg1, hits give low values 0.989 | S. cerevisiae deletion strains, locus YOR184W, strain ser1, hits give low values 0.967 | S. cerevisiae deletion strains, locus YOR231W, strain MKK1, hits give low values 0.984 | S. cerevisiae deletion strains, locus YOR265W, strain rbl2, hits give low values 1 | S. cerevisiae deletion strains, locus YOR270C, strain vph1, hits give low values 0.967 | S. cerevisiae deletion strains, locus YOR290C, strain snf2, hits give low values 1 | S. cerevisiae deletion strains, locus YOR316C, strain cot1, hits give low values 0.989 | S. cerevisiae deletion strains, locus YPL051W, strain arl3, hits give low values 1.02 | S. cerevisiae deletion strains, locus YPL078C, strain atp4, hits give low values 0.997 | S. cerevisiae deletion strains, locus YPL106C, strain sse1, hits give low values 1.02 | S. cerevisiae deletion strains, locus YPL240C, strain hsp82, hits give low values 1.01 | S. cerevisiae deletion strains, locus YPL256C, strain CLN2, hits give low values 0.944 | S. cerevisiae deletion strains, locus YPR119W, strain clb2, hits give low values 0.985 | S. cerevisiae deletion strains, locus YPR141C, strain kar3, hits give low values 0.986 | S. cerevisiae deletion strains, locus YPR163C, strain tif3, hits give low values 0.982 | S. cerevisiae deletion strains, locus YPR167C, strain met16, hits give low values 0.987 | S. cerevisiae deletion strains, strain wtn01, hits give low values 0.968 | S. cerevisiae strains, strain wild type, hits give low values 0.988
